Active and inactive are the calls of the source.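 The calls were made as follows, unless noted: active = inhibition at or above 50% at 10 µM; inactive = inhibition below 50%.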

The text below walks through data of PubChem BioAssay.

The nature of experiment [1]: inhibitors of TNFa-induced NFkB p65 translocation, primary screen, imaging, HUVEC, MLSMR starter and 10KST1 sets (AID 438;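 active = inhibition above 20% together with a positive visual image hit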;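 also: compound added about 3h40 before a 20 min TNFalpha stimulation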;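 as to inhibition: signal is the nuclear over cytoplasmic p65 intensity ratio per well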). The settings on record: HUVEC TNFa-induced p65 nuclear translocation; cell count: measured here: nuclei count (cytotoxicity indicator), at 2.08 µM; inhibition: at 2 µM, stronger effect = higher value, 0% TNFa-plus-vehicle, 100% no-TNFa wells.
Experiment [2] in a line: reduction of polyQ htt aggregates in cells – imaging, exon1htt(103Q)mCFP cells, high-content imaging, primary screen (AID 483;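 active = visual image review flags a hit and inhibition of aggregation exceeds 20%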;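 also: compound exposure lasted 3 days before fixation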;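 as to nuclei count: percent of the per-plate median nuclei count of sample wells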). The settings on record: exon1htt(103Q)mCFP cell line, aggregate imaging, at 2 µM; inhibition of aggregation: stronger effect = higher value; nuclei count: measured here: cell count, toxicity.
Experiment [3] is described as follows: endothelial E-selectin expression blockers – imaging, HUVEC, immunofluorescence, MLSMR starter and 10KST1 sets, primary screen (AID 487;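 active = visually confirmed hit in the image check and inhibition above 20%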;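 as to inhibition: signal is fraction of cell area covered by stained E-selectin grains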;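 as to nuclei count: 100% = median nuclei count of all wells on the same plate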). To be noted: HUVEC TNFalpha-induced E-selectin immunofluorescence imaging, at 2 µM; inhibition: stronger effect = higher value; nuclei count: measured here: cell number, toxicity.
The target in experiment [4] is Voltage-gated potassium channel subunit beta-2 (Rattus norvegicus) (UniProt P62483). The experiment is described as follows: inhibitors of rat Kvbeta2 reductase activity – biochemical, NADPH fluorescence, primary screen (AID 622;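 active = fluorescence slope higher than the sample average by over 3 SD, cut at about -0.22 in these data, passing the limit was not always enough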;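 also: slope of raw intensity against log time taken from 70 to 1610 s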). To be noted: recombinant KvBeta, 4-cyanobenzaldehyde reduction, at 10 µM, stronger effect = higher value.
Voltage-gated potassium channel subunit beta-2 (Rattus norvegicus), sequence (P62483 whole entry, looked up): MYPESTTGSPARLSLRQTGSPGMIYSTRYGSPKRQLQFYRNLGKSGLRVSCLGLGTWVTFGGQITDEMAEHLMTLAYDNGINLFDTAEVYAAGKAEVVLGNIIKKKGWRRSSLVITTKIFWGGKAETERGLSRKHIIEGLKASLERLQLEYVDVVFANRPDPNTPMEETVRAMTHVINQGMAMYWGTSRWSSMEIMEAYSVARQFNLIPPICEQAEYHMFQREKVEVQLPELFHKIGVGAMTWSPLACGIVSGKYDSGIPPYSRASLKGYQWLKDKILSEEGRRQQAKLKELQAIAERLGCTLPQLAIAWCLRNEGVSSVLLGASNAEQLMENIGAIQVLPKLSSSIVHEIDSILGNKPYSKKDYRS
For experiment [5] the target is unchanged. The experiment is described as follows: enhancers of rat Kvbeta2 NADPH turnover – biochemical, NADPH fluorescence, primary screen (AID 623;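 active = NADPH fluorescence slope more negative than the mean of all samples by about 3 SD, 99.7% confidence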;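 also: fluorescence intensity change per second fitted from 20 to 320 s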). The settings on record: Recombinant KvBeta, NADPH fluorescence decrease slope, 10 min; at 10 µM; stronger effect = lower value.
In experiment [6] the target is Alpha-2C adrenergic receptor (Homo sapiens) (UniProt P18825). The experiment is described as follows: compounds altering alpha2C-coupled GIRK flux – cell-based, HEK293 alpha2C/GIRK1/2, thallium flux, primary screen (AID 624;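 active = fluorescence slope after compound addition differing from the mean of all screened samples at 99.7% confidence, in either direction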;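 also: slope of fluorescence ratio to pre-addition baseline per second over 15 to 24 s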). To be noted: thallium flux BTC fluorescence, at 10 µM, actives lie on both sides.
Alpha-2C adrenergic receptor (Homo sapiens), sequence (P18825 whole entry, looked up): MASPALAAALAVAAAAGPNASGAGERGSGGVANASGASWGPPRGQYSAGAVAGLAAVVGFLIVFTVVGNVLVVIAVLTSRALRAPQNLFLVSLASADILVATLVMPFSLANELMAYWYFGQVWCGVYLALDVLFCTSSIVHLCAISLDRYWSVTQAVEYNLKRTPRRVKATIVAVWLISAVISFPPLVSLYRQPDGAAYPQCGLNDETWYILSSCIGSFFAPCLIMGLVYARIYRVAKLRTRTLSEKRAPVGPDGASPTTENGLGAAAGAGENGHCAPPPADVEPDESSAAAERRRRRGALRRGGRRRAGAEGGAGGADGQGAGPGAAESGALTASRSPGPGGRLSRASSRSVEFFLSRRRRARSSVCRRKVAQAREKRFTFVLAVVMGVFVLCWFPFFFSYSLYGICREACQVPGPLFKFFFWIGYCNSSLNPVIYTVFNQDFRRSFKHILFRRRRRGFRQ
Experiment [7] in a line: blockers of RIG-like receptor reporter activation – cell-based, Sendai virus stimulus, luciferase, 10K MLSCN set, TLR/RLR signaling modifier project, primary screen (AID 602276).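 Also: firefly luciferase from ISG56 promoter only with Renilla not read in this screen; 0% = Sendai virus plus DMSO and 100% = medium plus DMSO without virus.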 The settings on record: HEK293 RL24 IRF3 luciferase reporter, at 10 µM, stronger effect = higher value. Background: Reporter assays use an easily measured gene product as a stand-in for the process of interest.

The nature of experiment [8]: TLR3 IRF3 reporter activation blockers – cell-based, poly I:C stimulus, luciferase, 10K MLSCN set, primary screen (AID 602277;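 active = inhibition of the reporter signal at or above 50%; inactive = inhibition below 50%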). To be noted: HEK293-TLR3 RL24 IRF3 luciferase reporter, at 10 µM, stronger effect = higher value.

`Cc1ccc(-c2noc(CN3CCN(c4ccccc4F)CC3)n2)cc1`: the cell count in experiment [1] amounted to 468. Further, the inhibition in experiment [1] was -2.6% (inactive); in experiment [3] it was -30.6% (inactive); in experiment [7], 14.7% (inactive); in experiment [8], 39% (inactive). The inhibition of aggregation in experiment [2] is -0.3% (inactive). The nuclei count in experiment [2] worked out at 84.1%; in experiment [3] it was 101%. Moreover, the fluorescence slope in experiment [4] was -0.556 (inactive). The NADPH fluorescence slope in experiment [5] was -3.7e-05 (inactive). For the same molecule, the slope in experiment [6] was 0.00746 (inactive).
Consider `COC(=O)C(C)Sc1nnc2n(-c3cccc(C)c3)c(=O)c3c4c(sc3n12)CCCC4` (centres undefined), for which the cell count in experiment [1] was found to be 660. Moreover, the inhibition is 9.4% (inactive) in experiment [1], -1.2% (inactive) in experiment [3], -16% (inactive) in experiment [7] and -7.85% (inactive) in experiment [8]. Also, the inhibition of aggregation in experiment [2] was 7.6% (inactive). In addition, the results for the nuclei count in experiment [2] and in experiment [3] were 101% and 120%, respectively. Further, the fluorescence slope in experiment [4] was -0.58 (inactive). Also, the NADPH fluorescence slope in experiment [5] is -3.5e-06 (inactive). For the same molecule, the slope in experiment [6] was 0.00585 (inactive).
On to `O=C(Cn1ncc2c1-c1ccccc1OC2)N1CCN(c2ccccn2)CC1`, for which the cell count in experiment [1] is 631. For the same molecule, the inhibition was -1.1% (inactive) in experiment [1], -55.8% (inactive) in experiment [3], 3.72% (inactive) in experiment [7] and 26.9% (inactive) in experiment [8]. Also, the inhibition of aggregation in experiment [2] is -24.9% (inactive). The nuclei count in experiment [2] was found to be 131%; in experiment [3] it was 111%. Also, in experiment [4], the fluorescence slope is -0.587 (inactive). Besides, the NADPH fluorescence slope in experiment [5] is -5.3e-05 (inactive). For the same molecule, the slope in experiment [6] is 0.00617 (inactive).
Consider `Oc1ccc2cccnc2c1`, for which the cell count in experiment [1] worked out at 719. For the same molecule, the inhibition in experiment [1] is -12.9% (inactive); in experiment [3] it was -44.3% (inactive); in experiment [7], -2.36% (inactive); in experiment [8], 0.747% (inactive). For the same molecule, the inhibition of aggregation in experiment [2] was -15.8% (inactive). Also, the results for the nuclei count in experiment [2] and in experiment [3] were 100% and 118%, respectively. Moreover, in experiment [4], the fluorescence slope is -0.12 (active). Moreover, in experiment [5], the NADPH fluorescence slope was 2.2e-05 (inactive). Further, in experiment [6], the slope was 0.00432 (inactive).
Turning to `Cc1cc(C(=O)NCCN2CCCCC2C)n(-c2ccccc2)n1` (centres undefined), in experiment [1], the cell count stood at 879. The inhibition was 0.6% (inactive) in experiment [1], -39.7% (inactive) in experiment [3], 1.98% (inactive) in experiment [7] and 23.7% (inactive) in experiment [8]. Further, the inhibition of aggregation in experiment [2] is 11.3% (inactive). For the same molecule, the nuclei count in experiment [2] came to 96%; in experiment [3], 113%. Moreover, the fluorescence slope in experiment [4] was -0.552 (inactive). Moreover, the NADPH fluorescence slope in experiment [5] was -4.7e-05 (inactive). For the same molecule, in experiment [6], the slope was 0.0056 (inactive).
`COc1ccc(OC)c(Nc2nc(-c3sc(N)nc3C)cs2)c1`: in experiment [1], the cell count was determined as 715. Also, the inhibition was -8.6% (inactive) in experiment [1], -77.1% (inactive) in experiment [3], -4.79% (inactive) in experiment [7] and -10.6% (inactive) in experiment [8]. Further, the inhibition of aggregation in experiment [2] is 11.3% (inactive). The nuclei count was 104% in experiment [2] and 105% in experiment [3]. Also, the fluorescence slope in experiment [4] was -0.34 (inactive). For the same molecule, the NADPH fluorescence slope in experiment [5] is -4.1e-05 (inactive). For the same molecule, the slope in experiment [6] was 0.00384 (inactive).
As to `COc1ccc(C2c3sc(=O)[nH]c3SC3C4CCC(C4)C23)cc1` (centres undefined), in experiment [1], the cell count was determined as 573. Besides, the inhibition was -7.6% (inactive) in experiment [1], -69.5% (inactive) in experiment [3], -5.3% (inactive) in experiment [7] and 9.16% (inactive) in experiment [8]. In addition, the inhibition of aggregation in experiment [2] was -14% (inactive). In addition, the nuclei count in experiment [2] was found to be 93.8%; in experiment [3] it was 106%. Also, in experiment [4], the fluorescence slope was -0.53 (inactive). The NADPH fluorescence slope in experiment [5] is 3.9e-05 (inactive). The slope in experiment [6] is 0.00413 (inactive).
As to `Nn1c(SCC(=O)Nc2ccc(F)cc2)nnc1-c1cccnc1`, the cell count in experiment [1] is 74. Moreover, the inhibition in experiment [1] is 55.5% (active); in experiment [3] it was -112% (inactive); in experiment [7], 12.6% (inactive); in experiment [8] it was 25.6% (inactive). For the same molecule, in experiment [2], the inhibition of aggregation was -0.3% (inactive). Further, the figures for the nuclei count in experiment [2] and in experiment [3] were 111% and 108%, respectively. Moreover, in experiment [4], the fluorescence slope is -0.397 (inactive). Further, the NADPH fluorescence slope in experiment [5] was -0.000146 (inactive). For the same molecule, the slope in experiment [6] is 0.00484 (inactive).
Regarding `Cc1csc(NC(=O)c2ccco2)n1`, the cell count in experiment [1] came to 464. The inhibition in experiment [1] was -3.3% (inactive); in experiment [3], -72% (inactive); in experiment [7], -20.1% (inactive); in experiment [8], -56.9% (inactive). Besides, the inhibition of aggregation in experiment [2] is -1.8% (inactive). In addition, the figures for the nuclei count in experiment [2] and in experiment [3] were 109% and 131%, respectively. Besides, the fluorescence slope in experiment [4] is -0.32 (inactive). Also, the NADPH fluorescence slope in experiment [5] is -1.3e-06 (inactive). In addition, the slope in experiment [6] is 0.00701 (inactive).
`CC(O)CN1C(=O)C(CC(=O)Nc2ccc(Cl)cc2)SC1=Nc1ccccc1` (centres undefined): the cell count in experiment [1] amounted to 671. Further, the inhibition in experiment [1] is -3.9% (inactive); in experiment [3], -16.8% (inactive); in experiment [7], 2.35% (inactive); in experiment [8], 11.1% (inactive). For the same molecule, the inhibition of aggregation in experiment [2] was -11.8% (inactive). The nuclei count is 119% in experiment [2] and 116% in experiment [3]. Moreover, in experiment [4], the fluorescence slope was -0.453 (inactive). For the same molecule, the NADPH fluorescence slope in experiment [5] is -0.000376 (inactive). For the same molecule, the slope in experiment [6] is 0.00536 (inactive).
For the molecule `N#Cc1c(NC(=O)c2ccc(Br)o2)n(-c2ccccc2)c2nc3ccccc3nc12`, the cell count in experiment [1] stood at 275. Also, the inhibition was -1.4% (inactive) in experiment [1], -63.2% (inactive) in experiment [3], 19.9% (inactive) in experiment [7] and 18.8% (inactive) in experiment [8]. For the same molecule, in experiment [2], the inhibition of aggregation was 14.7% (inactive). Further, the results for the nuclei count in experiment [2] and in experiment [3] were 97.4% and 104%, respectively. In experiment [4], the fluorescence slope is -0.502 (inactive). In addition, the NADPH fluorescence slope in experiment [5] was -2e-05 (inactive). In experiment [6], the slope was 0.0121 (active).
As for `O=C(Cn1nc(-c2ccc3c(c2)OCCO3)ccc1=O)Nc1ccc(N2CCOCC2)cc1`, in experiment [1], the cell count is 270. Also, the inhibition is 11.8% (inactive) in experiment [1], -60.3% (inactive) in experiment [3], 2.21% (inactive) in experiment [7] and 21% (inactive) in experiment [8]. Also, the inhibition of aggregation in experiment [2] was -53.9% (inactive). Further, the nuclei count in experiment [2] was 90.7%; in experiment [3] it was 111%. Further, in experiment [4], the fluorescence slope is -0.429 (inactive). The NADPH fluorescence slope in experiment [5] is -5.2e-05 (inactive). Besides, the slope in experiment [6] is 0.00403 (inactive).
With `COc1cc2c(C#N)c(N3CCOCC3)nc(N)c2c(N)n1`, the cell count in experiment [1] was 694. In addition, the inhibition is -7.8% (inactive) in experiment [1], -22.5% (inactive) in experiment [3], 15.2% (inactive) in experiment [7] and 46.9% (inactive) in experiment [8]. The inhibition of aggregation in experiment [2] is -18.2% (inactive). Moreover, the nuclei count in experiment [2] was found to be 117%; in experiment [3], 114%. Further, the fluorescence slope in experiment [4] is -0.0448 (inactive). Further, in experiment [5], the NADPH fluorescence slope is -2.1e-06 (inactive). The slope in experiment [6] was 0.00579 (inactive).
In the case of `Cc1cc(C(=O)CN2C(=O)c3ccccc3C2=O)c(C)n1Cc1cccs1`, the cell count in experiment [1] came out at 522. The inhibition was -14.8% (inactive) in experiment [1], -3.3% (inactive) in experiment [3], 14.6% (inactive) in experiment [7] and 52.1% (active) in experiment [8]. Further, in experiment [2], the inhibition of aggregation is -1% (inactive). Further, the nuclei count was determined as 112% in experiment [2] and 161% in experiment [3]. The fluorescence slope in experiment [4] is -0.517 (inactive). In experiment [5], the NADPH fluorescence slope is -0.000116 (inactive). In experiment [6], the slope was 0.00475 (inactive).

In general, inhibition refers to the change of the read-out against control, counted positive when it falls.
